High-throughput results deposited in PubChem by National Center for Advancing Translational Sciences (NCATS).
CCT modulator – High-Throughput Screening for Modulators of Cytosolic Chaperonin Activity | purified chaperonin ATPase assay, HTRF ADP detection, 30 min | activity change, % (no concentration beside the values), hits read low | hit rate 0.3% among 360,000 | AID 651819, 2012; in the data active = activity change below about -30%; note: % is set by controls: 0 for no effect and ±100 for the full control effect
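TRiC at 40 or 20 nM final (batch-dependent) in 30 mM Tris pH 7.4, 100 mM KCl, 5 mM MgCl2, 1 mM DTT, with compound at single 76 uM and 10 uM ATP, 30 min at 37 deg C. ADP detected by HTRF Transcreener, 665/615 ratio.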
S-ASM inh – Inhibitors of Secretory Acid Sphingomyelinase (S-ASM): qHTS. placental ASM, HMU-PC fluorogenic substrate, 60 min. hit rate 0.006% among 340,000. Potency, µM (series often up to 57.5 µM), without a hit: at the highest dose activity change, negative = inhibition, hits mostly inhibitors. Sphingomyelin phosphodiesterase (Homo sapiens), P17405. AID 504937, 2011; note: potency is the fitted concentration of half-maximal effect
Target sequence (P17405 47-631 limits assumed): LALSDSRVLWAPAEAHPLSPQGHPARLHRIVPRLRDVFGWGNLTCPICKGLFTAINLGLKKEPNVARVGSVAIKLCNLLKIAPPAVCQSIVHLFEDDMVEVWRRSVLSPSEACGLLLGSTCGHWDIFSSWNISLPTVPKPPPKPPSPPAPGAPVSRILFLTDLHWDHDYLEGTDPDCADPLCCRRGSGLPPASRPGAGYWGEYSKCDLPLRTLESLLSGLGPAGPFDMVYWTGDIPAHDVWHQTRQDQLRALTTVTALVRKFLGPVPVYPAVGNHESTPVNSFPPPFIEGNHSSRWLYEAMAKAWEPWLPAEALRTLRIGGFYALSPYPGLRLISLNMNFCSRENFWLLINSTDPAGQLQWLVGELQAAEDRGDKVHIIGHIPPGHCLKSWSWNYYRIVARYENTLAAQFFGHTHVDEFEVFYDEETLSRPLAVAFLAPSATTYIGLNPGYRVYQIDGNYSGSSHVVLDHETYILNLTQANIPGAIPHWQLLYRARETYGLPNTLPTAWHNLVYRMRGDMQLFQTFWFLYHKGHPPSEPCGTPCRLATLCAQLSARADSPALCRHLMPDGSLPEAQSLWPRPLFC
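Human placenta-derived ASM enzyme was preincubated with compound for 10 minutes at room temperature, then given fluorogenic substrate HMU-PC0 (9 uM final) for 60 minutes at 37 °C; a pH 10 stop preceded fluorescence reading at Ex 386/Em 447 nm.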
MmCpn inh – Inhibitors of TCP-1 ring complex (TRiC) of Methanococcus maripaludis (MmCpn): qHTS | Chaperonin Mm-Cpn (Methanococcus maripaludis) | purified Mm-Cpn ATPase, ADP Transcreener TR-FRET | hit rate 0.031% among 330,000 | Potency, µM (doses to about 76.9 µM), for inactives: at the highest dose activity, negative = inhibition, usual class: inhibitors; note: potency is the fitted concentration of half-maximal effect; % is set by controls: 0 for no effect and ±100 for the full control effect; nearly all actives have a fitted effect of over 80% in size
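Inhibition of chaperonin ATP hydrolysis is measured as reduced ADP production, detected by competitive TR-FRET in which signal falls with ADP. Final enzyme 25 nM and ATP 10 uM, reacted 30 min at 37°C.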
USP2a inh – qHTS Assay for Inhibitors of Ubiquitin-specific Protease USP2a Using CHOP2 as the Reporter; Potency, µM (highest dose often 38.3 µM), for the others: top-dose activity change, negative = inhibition, most hits filed as inhibitors; hit rate 0.01% among 330,000; USP2 core, Ub-CHOP2 coupled fluorogenic reporter, 485/531; AID 463254, 2010; Ubiquitin carboxyl-terminal hydrolase 2 (Homo sapiens), O75604;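 note: potency is the fitted concentration of half-maximal effect; plate controls were DMSO wells for no effect and full inhibition by NEM control for full effect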
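Deubiquitinase activity read as fluorescence (485/531 nm) after Ub-CHOP2 cleavage activates the enterokinase reporter on its substrate; USP2 core 10nM, Ub-CHOP2 and substrate 25nM each, 30min compound preincubation then 60min RT; data normalized to NEM, curves fitted.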
* hit, by the source's call. The list is not random: actives were taken first. Their share in the collection is about 0.3%. Unless noted, calls come from the whole dose curve; as a rule, active = well fitted curve in the direction sought with a large enough effect; inconclusive = small, poorly fitted or top-dose-only effect, or another doubt; inactive = no such curve, though single readings can be large; an effect the other way counts as inactive or inconclusive.

For CC(C)N(C(=O)c1ccc(C(=O)Nc2ccc([N+](=O)[O-])cc2)cc1)C(C)C the results were CCT modulator -32*, S-ASM inh 2%, MmCpn inh -1% and USP2a inh 0%.
`Cc1nn(Cc2ccccc2Cl)c2sc(C(=O)Nc3nccs3)cc12` gave CCT modulator -57*, S-ASM inh 34%, MmCpn inh -21% and USP2a inh 3%.
Cc1cc(Cl)ccc1NC(=O)CCC(=O)O was read as CCT modulator -2, S-ASM inh -2%, MmCpn inh 3% and USP2a inh 1%.
For O=C1CCc2cc(S(=O)(=O)Nc3cccc(F)c3)cc3c2N1CC3 the results were CCT modulator 3, S-ASM inh -2%, MmCpn inh -4% and USP2a inh 1%.
`Cc1ccc(N=C2NC(=O)/C(=C/C=C/c3ccco3)S2)cc1` gave CCT modulator -9, S-ASM inh inconclusive, MmCpn inh 0% and USP2a inh inconclusive.
Screening CCOC(=O)Cn1c(=O)n(CC(=O)OCC)c2ccccc21 returned CCT modulator -4, S-ASM inh 5%, MmCpn inh 3% and USP2a inh 0%.
Screening CC1CCCC(NC(=O)c2cc(S(=O)(=O)N3CCOCC3)ccc2F)C1C (stereo unspecified) returned CCT modulator 2, S-ASM inh 0%, MmCpn inh 1% and USP2a inh -2%.
`NC(=O)c1ccccc1N/C=C/C(=O)c1ccco1` gave CCT modulator -60*, S-ASM inh 79%, MmCpn inh -3% and USP2a inh 1%.
Cc1cc(=O)oc2c(C)c(OCC(=O)NCCCn3ccnc3)ccc12 was read as CCT modulator 1, S-ASM inh 3%, MmCpn inh 3% and USP2a inh 1%.
For COc1cc(CCC(=O)NCc2ccc(F)cc2)cc(OC)c1OC the results were CCT modulator -1, S-ASM inh 4%, MmCpn inh 0% and USP2a inh 5%.
For O=C(Nc1ccnn1C1CCN(CC2CC=CCC2)CC1)c1ccccc1 (stereo unspecified) the results were CCT modulator -54*, S-ASM inh -2%, MmCpn inh -2% and USP2a inh 1%.
Screening CC(C)N1C(=O)/C(=C\c2nc3ccccc3c(=O)n2-c2ccccc2)c2ccccc21 returned CCT modulator 1, S-ASM inh -15%, MmCpn inh 1% and USP2a inh -2%.
CCOC(=O)c1cnn(-c2nc(-c3ccccc3F)cs2)c1C(F)(F)F was read as CCT modulator -1, S-ASM inh 1%, MmCpn inh 0% and USP2a inh 1%.
For Cc1c(C(=O)N(Cc2cccc(Br)c2)C2CCS(=O)(=O)C2)oc2ccccc12 (stereo unspecified) the results were CCT modulator 0, S-ASM inh -8%, MmCpn inh 2% and USP2a inh -1%.
Cc1c(C(=O)N2CCN(Cc3ccc4c(c3)OCO4)CC2)sc2ncnc(N3CCN(c4ccccc4F)CC3)c12 was read as CCT modulator -74*, S-ASM inh 3%, MmCpn inh -5% and USP2a inh 1%.
For CCOc1ccc(C(=O)CCC(=O)N2CCN(S(=O)(=O)c3cccc(F)c3)CC2)cc1 the results were CCT modulator -49*, S-ASM inh 0%, MmCpn inh -1% and USP2a inh -2%.
For Cc1onc(-c2ccccc2)c1C(=O)OCC(=O)Nc1ccc2c(c1)OCO2 the results were CCT modulator -43*, S-ASM inh 3%, MmCpn inh -1% and USP2a inh -3%.
`Cc1cc(C)c(NC(=O)CSCc2c(C)noc2C)c(C)c1` gave CCT modulator -1, S-ASM inh 6%, MmCpn inh 1% and USP2a inh 2%.
Nc1nc(SCC(=O)Nc2cc(-c3ccccc3)nn2-c2ccccc2)n[nH]1 was read as CCT modulator -97*, S-ASM inh 5%, MmCpn inh 0% and USP2a inh 0%.
Screening Cc1ccn2c(Nc3ccccc3)c(-c3ccccn3)nc2c1 returned CCT modulator -37*, S-ASM inh 11%, MmCpn inh 1% and USP2a inh -4%.
For CCC(C)Sc1ccc([C@@H]2[C@@H]3C(=O)N(CC)C(=O)[C@@H]3[C@]3(C(=O)OC)CCCCN23)cc1 (stereo partly specified) the results were CCT modulator -1, S-ASM inh -17%, MmCpn inh 3% and USP2a inh -1%.
Cn1c(=O)c(=O)n(C)c2cc([N+](=O)[O-])c([N+](=O)[O-])cc21 was read as CCT modulator -32*, S-ASM inh 1%, MmCpn inh -3% and USP2a inh -1%.
For COc1cccc(-c2cnc3c(NC=O)cc(-c4ccc(OC)cc4OC)cn23)c1 the results were CCT modulator -35*.
O=[N+]([O-])c1ccc(-c2cnc3ccccc3n2)cc1 was read as CCT modulator -38*, S-ASM inh -3%, MmCpn inh -1% and USP2a inh 4%.
Cc1ccc(S(=O)(=O)N(CC(=O)O)Cc2ccccc2)cc1 was read as CCT modulator -1, S-ASM inh 2%, MmCpn inh -1% and USP2a inh 1%.
For COc1ccc(NC(=O)CC2C(=O)NCCN2C(=O)c2ccc(N(C)C)cc2)cc1 (stereo unspecified) the results were CCT modulator -50*, S-ASM inh 1%, MmCpn inh 1% and USP2a inh 3%.
Screening COc1ccc(CNC(=O)CN(Cc2ccc(Cl)cc2)C(=O)c2csnn2)cc1 returned CCT modulator -1, S-ASM inh 3%, MmCpn inh -23% and USP2a inh -1%.
Screening O=[N+]([O-])c1ccccc1OCCOc1ccccc1[N+](=O)[O-] returned CCT modulator -3, S-ASM inh 6%, MmCpn inh -19% and USP2a inh 1%.
For Cc1ccc(OCc2nnc(SCC(=O)c3ccccc3)n2-c2ccccc2)cc1 the results were CCT modulator -56*, S-ASM inh 10%, MmCpn inh -1% and USP2a inh -9%.
Screening CN1CCc2c(sc3c2C(=O)NC(c2ccco2)N3)C1 (stereo unspecified) returned CCT modulator -1, S-ASM inh 281%, MmCpn inh -2% and USP2a inh 4%.
`CCOC(=O)c1ccccc1N1C(=O)CSC1=S` gave CCT modulator -1, S-ASM inh -2%, MmCpn inh 1% and USP2a inh 3%.
